The text below walks through data of PubChem BioAssay (NCI).

Assay [1] in a line: NCI Yeast Anticancer Drug Screen. Data for the rad50 strain (AID 155).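 Further: 0% = growth of vehicle-only cultures of the same strain.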 The conditions noted are these: S. cerevisiae rad50 strain growth inhibition; at 50.0 µM; active compounds read high. The gist of the method:
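Compounds were tested on a yeast strain with an engineered DNA damage repair alteration; the reported value is growth inhibition normalised to vehicle treatment.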

A short description of assay [2]: NCI Yeast Anticancer Drug Screen. Data for the mec2-1 strain (AID 157). To be noted: S. cerevisiae mec2-1 strain, at 50.0 µM, active compounds read high. The gist of the method:
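Growth inhibition is read against vehicle-treated controls after compound exposure of the mec2-1 yeast strain, which is defective in DNA damage repair or cell cycle control.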

Assay [3] is described as follows: NCI Yeast Anticancer Drug Screen. Data for the sgs1 mgt1 strain (AID 161).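 Further: 0% = growth of cultures given vehicle only.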 The conditions noted are these: S. cerevisiae sgs1 mgt1 strain, at 50.0 µM, active compounds read high. The gist of the method: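 Growth of a repair-deficient yeast mutant was monitored after compound treatment and expressed as inhibition relative to vehicle-treated cultures.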
Assay [4] is described as follows: NCI Yeast Anticancer Drug Screen. Data for the cln2 rad14 strain (AID 165).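 Further: 0% = growth equal to vehicle treated cultures.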 To be noted: S. cerevisiae cln2 rad14 strain, at 50.0 µM, active compounds read high. The gist of the method:
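Growth inhibition, relative to vehicle-treated controls, is the read-out. The test organism is a yeast strain with defined genetic alterations, cln2 rad14.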

The nature of assay [5]: NCI Yeast Anticancer Drug Screen. Data for the bub3 strain (AID 167). To be noted: S. cerevisiae bub3 mutant strain, at 50.0 µM, active compounds read high. The gist of the method:
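Growth of a checkpoint-deficient yeast mutant is measured after compound exposure. Values represent inhibition relative to vehicle.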

A short description of assay [6]: NCI Yeast Anticancer Drug Screen. Data for the mlh1 rad18 strain (AID 175). The conditions noted are these: S. cerevisiae mlh1 rad18 strain growth inhibition; at 50.0 µM; active compounds read high. The gist of the method: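 Cells of a genetically altered yeast strain, deficient in DNA damage repair, were treated with compound. Their growth was then compared with that of vehicle-treated cultures to give inhibition.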

About 79,000 compounds went through this panel and 15% of them were active in at least one assay; those are over-represented in the sample as a whole. Unmarked numbers belong to inactive results. Activity calls are given as the source filed them. No stated cut-off is given here; in the data, active means growth inhibition above about 70%; inactive means the rest. Where a SMILES comes first, the peptide text is derived from it. [ ]: non-standard residue; d: D form. ξ: configuration not given here. ξV = CC(C)C(N)C(=O)O

`CCCSc1ccc([N+](=O)[O-])cc1[N+](=O)[O-]`: the growth inhibition in assay [1] was 31.8%; in assay [2], -5.6%; in assay [3], 25.2%; in assay [4], 1%; in assay [5] it was -5.35%; in assay [6], 32.8%.

For the compound `CCCN(CCC#N)C(=S)Nc1ccc(C)c(C)c1`, the growth inhibition was -13.1% in assay [1]; -54.7% in assay [2]; -3.1% in assay [3]; -7.5% in assay [4]; -41.6% in assay [5]; -27.9% in assay [6].

`CN(C)CCC(=O)C(=Cc1ccc(O)cc1)C(=O)CCN(C)C`: the growth inhibition in assay [1] was -35.2%; in assay [2] it was -38.1%; in assay [3] it was -2.4%; in assay [4], -3.5%; in assay [5] it was 7.1%; in assay [6], -39.5%.

Take `O=C(O)c1cc(/C=C/c2cc(O)ccc2O)ccc1O`: the growth inhibition in assay [1] is -14.7%; in assay [2], -21.8%; in assay [3], -24.8%; in assay [4], -2.05%; in assay [5], -33.4%; in assay [6] it was -39.6%.

`COc1cc(NS(=O)(=O)c2ccc(N)cc2)nc(OC)n1`: the growth inhibition in assay [1] is -28.3%; in assay [2], -11.3%; in assay [3], -11.1%; in assay [4], -60.2%; in assay [5] it was -22.6%; in assay [6] it was -3.9%.

Consider `COC1=Cc2nc3ccccc3nc2OC1(C)C`, for which the growth inhibition in assay [1] was -13.2%; in assay [2], 3.15%; in assay [3], 10.6%; in assay [4] it was -16.4%; in assay [5] it was 17.8%; in assay [6] it was 3.75%.

Take `Cc1ccc(C(=O)OCC2OC(Cl)CC2OC(=O)c2ccc(C)cc2)cc1` (stereo unspecified): the growth inhibition in assay [1] is 22.6%; in assay [2] it was -13.7%; in assay [3], 26.8%; in assay [4] it was -36%; in assay [5] it was 2.85%; in assay [6] it was -8.3%.

On to `Cc1ccc(S(=O)(=O)N2CCC2c2ccccc2)cc1` (stereo unspecified), for which the growth inhibition is 4.55% in assay [1]; -3.8% in assay [2]; -17.9% in assay [3]; -3.85% in assay [4]; -17.9% in assay [5]; -24.9% in assay [6].

Consider `COc1ccc(C(=O)c2cc3c(ccc4ccccc43)oc2=O)cc1`, for which the growth inhibition is -3.7% in assay [1]; 0.6% in assay [2]; 7.2% in assay [3]; 2.85% in assay [4]; 23.9% in assay [5]; -7.45% in assay [6].

On to `Cn1c(=O)c2c(ncn2-c2ccc(N)cn2)n(C)c1=O`, for which the growth inhibition was -7.1% in assay [1]; -4.55% in assay [2]; -7.15% in assay [3]; 9.45% in assay [4]; 11.2% in assay [5]; 4.1% in assay [6].

As for `CCCOc1cc2c(cc1C(C)c1ccc(OCC)cc1)OCO2` (stereo unspecified), the growth inhibition was 36% in assay [1]; -25.8% in assay [2]; -9.3% in assay [3]; 0.9% in assay [4]; -26.8% in assay [5]; -49.8% in assay [6].

As to `CC(=O)Oc1ccc(-c2ccccc2)cc1`, the growth inhibition in assay [1] is 23.3%; in assay [2], 20.8%; in assay [3], 16%; in assay [4] it was 3.1%; in assay [5], 18%; in assay [6], 26.3%.

Turning to `CCc1c(C)c(C)c(C)c(C)c1C(C)=O`, the growth inhibition in assay [1] was -5%; in assay [2] it was -22.4%; in assay [3], -7.35%; in assay [4], 20.1%; in assay [5], 6.4%; in assay [6] it was -26.6%.

For the compound `CC(C)C(N)C(=O)NCC(=O)NCC(=O)O` (stereo not drawn) (H-[ξV]-Gly-Gly-OH), the growth inhibition is -9.4% in assay [1]; -22.2% in assay [2]; -20.4% in assay [3]; -8.15% in assay [4]; -28.8% in assay [5]; -23.4% in assay [6].

For `Cc1cccc(C(=O)O)n1.[Cu+2]`, the growth inhibition in assay [1] is -20.6%; in assay [2], 7.6%; in assay [3], -19.4%; in assay [4], -69.9%; in assay [5], -27.6%; in assay [6], -11.6%.

`C#CCCC#C`: the growth inhibition in assay [1] was -4.4%; in assay [2] it was -17.3%; in assay [3], 8.4%; in assay [4], 6%; in assay [5], -16.1%; in assay [6] it was -5.8%.

Regarding `CCOC(=O)CN=c1nc(SC)sc2c(C(=O)OCC)nc(Sc3ccccc3)n12`, the growth inhibition was 1.25% in assay [1]; -7.25% in assay [2]; 1.55% in assay [3]; 13.6% in assay [4]; -11.4% in assay [5]; 8.65% in assay [6].

As for `CC1(C)C=C(C(Br)c2ccc(Cl)cc2)C(=O)c2ccccc21` (stereo unspecified), the growth inhibition in assay [1] is 96.8% (active); in assay [2] it was 97.4% (active); in assay [3] it was 98.2% (active); in assay [4], 94.7% (active); in assay [5], 88.2% (active); in assay [6] it was 98.2% (active).

With `COC(CN1C=C(Sc2ccccc2)CC1)OC`, the growth inhibition is 49.2% in assay [1]; 24.2% in assay [2]; 32.3% in assay [3]; 13% in assay [4]; 27.5% in assay [5]; 56.2% in assay [6].

In the case of `CC(=O)OCC(OC(C)=O)C(OC(C)=O)C(OC(C)=O)C(OC(C)=O)C(C=O)OC(C)=O` (stereo unspecified), the growth inhibition was -31.6% in assay [1]; -1.7% in assay [2]; 11.7% in assay [3]; -37.2% in assay [4]; -1.25% in assay [5]; -7.95% in assay [6].

For the compound `COc1cccc(NCC(=O)Nn2c(-c3ccccc3)nc3ccccc3c2=O)c1`, the growth inhibition is -37.5% in assay [1]; -40.8% in assay [2]; -27.2% in assay [3]; -3.05% in assay [4]; 5% in assay [5]; -23% in assay [6].
